Measurements: PubChem BioAssay (NCI)
The panel holds about 83,000 compounds, 20% with a hit somewhere; the sample as a whole holds those more often.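 Step 1: grow cells in 96-well plates. Step 2: add test compound at a single concentration. Step 3: incubate 48 h. Step 4: record percent growth.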 Calls of active or inactive are those of the source. Rule for the calls: active = growth percent below 10; inactive = the rest.

Key:
Assay in all cases: NCI-60 one-dose screen, 48 h (100 = growth as untreated, 0 = no growth, -100 = all killed)
Settings in all cases: 10 µM unless noted
NCI-H23 lung = tested on: NCI-H23 lung
NCI-H226 lung = tested on: NCI-H226 lung
NCI-H322M lung = tested on: NCI-H322M lung
HOP-62 NSCLC = tested on: HOP-62 NSCLC
NCI-H460 lung = tested on: NCI-H460 lung
NCI-H522 lung = tested on: NCI-H522 lung
A549/ATCC NSCLC = tested on: A549/ATCC NSCLC
786-0 renal = tested on: 786-0 renal
COLO 205 colon = tested on: COLO 205 colon
DU-145 prostate = tested on: DU-145 prostate
K-562 leukemia = tested on: K-562 leukemia
MALME-3M melanoma = tested on: MALME-3M melanoma
MDA-MB-231 breast = tested on: MDA-MB-231 breast
RXF 393 renal = tested on: RXF 393 renal
SF-268 CNS = tested on: SF-268 CNS
SF-295 CNS = tested on: SF-295 CNS
SF-539 CNS = tested on: SF-539 CNS
UACC-257 melanoma = tested on: UACC-257 melanoma
M14 melanoma = tested on: M14 melanoma

Measured: growth

COc1ccc(Nc2nc(N)nc3c(=O)[nH]ccc23)cc1
inactive: NCI-H23 lung 85.8% | NCI-H226 lung 105% | NCI-H322M lung 103% | HOP-62 NSCLC 111% | NCI-H460 lung 107% | NCI-H522 lung 99.5% | A549/ATCC NSCLC 104% | 786-0 renal 106% | COLO 205 colon 118% | DU-145 prostate 114% | K-562 leukemia 69% | MALME-3M melanoma 150% | MDA-MB-231 breast 110% | RXF 393 renal 133% | SF-268 CNS 106% | SF-295 CNS 106% | SF-539 CNS 104% | UACC-257 melanoma 131% | M14 melanoma 108%

CCOC(=O)C1C(=O)C=C(c2ccccc2)CC1c1sc(N(C)Cc2ccccc2)nc1Cl (configuration not stated)
inactive: NCI-H23 lung 89.1% | NCI-H226 lung 85.8% | NCI-H322M lung 91.2% | HOP-62 NSCLC 85.6% | NCI-H460 lung 93.3% | NCI-H522 lung 73.5% | A549/ATCC NSCLC 83.8% | 786-0 renal 93.2% | COLO 205 colon 100% | DU-145 prostate 107% | K-562 leukemia 73% | MALME-3M melanoma 120% | MDA-MB-231 breast 82.9% | RXF 393 renal 91.7% | SF-268 CNS 89.6% | SF-295 CNS 94.4% | SF-539 CNS 105% | UACC-257 melanoma 90.3% | M14 melanoma 94.7%

CN1CCC2(CC1)N=C(SCC(=O)Nc1cnc3ccccc3c1)C(c1ccc(Br)cc1)=N2
active: NCI-H460 lung 3.34% | NCI-H522 lung -17.5% | 786-0 renal -81.7% | COLO 205 colon -76.2% | K-562 leukemia -61.5% | MALME-3M melanoma -75.5% | MDA-MB-231 breast -40.5% | UACC-257 melanoma -61.2% | M14 melanoma -83.8%
inactive: NCI-H23 lung 63.5% | NCI-H226 lung 57.6% | NCI-H322M lung 50.8% | HOP-62 NSCLC 38.9% | A549/ATCC NSCLC 24.2% | DU-145 prostate 21.8% | RXF 393 renal 24.3% | SF-268 CNS 35.9% | SF-295 CNS 28% | SF-539 CNS 51.6%

O=C(Nc1cccc(-n2ccc3c(NC(=O)c4ccccc4)nccc32)c1)c1ccc(N2CCOCC2)c(C(F)(F)F)c1
active: HOP-62 NSCLC 7.08% | NCI-H460 lung 9.44% | NCI-H522 lung -22.8% | A549/ATCC NSCLC 8.39% | 786-0 renal -12.3% | COLO 205 colon -23.4% | K-562 leukemia 5.25% | RXF 393 renal -59.8% | SF-295 CNS -15.4%
inactive: NCI-H23 lung 28.1% | NCI-H226 lung 33.5% | NCI-H322M lung 27% | DU-145 prostate 18.7% | MALME-3M melanoma 53.4% | MDA-MB-231 breast 20.8% | SF-268 CNS 24.2% | SF-539 CNS 11.9% | UACC-257 melanoma 58% | M14 melanoma 38.6%

CC(C)CCSc1nc(-c2ccc(F)cc2)c(C#N)c(N2CCCCC2)n1
inactive: NCI-H23 lung 90.6% | NCI-H226 lung 88.8% | NCI-H322M lung 94.5% | HOP-62 NSCLC 102% | NCI-H460 lung 93.1% | NCI-H522 lung 78.8% | A549/ATCC NSCLC 83.3% | 786-0 renal 98.5% | COLO 205 colon 103% | DU-145 prostate 97% | K-562 leukemia 78.8% | MALME-3M melanoma 93.9% | MDA-MB-231 breast 88% | RXF 393 renal 94.3% | SF-268 CNS 97.3% | SF-295 CNS 103% | SF-539 CNS 107% | UACC-257 melanoma 84.7% | M14 melanoma 99.2%

O=C(O/C(=C/c1ccccc1)C(F)(F)F)c1ccccc1
inactive: NCI-H23 lung 109% | NCI-H226 lung 102% | NCI-H322M lung 125% | HOP-62 NSCLC 105% | NCI-H460 lung 117% | NCI-H522 lung 105% | A549/ATCC NSCLC 101% | 786-0 renal 107% | COLO 205 colon 99.3% | DU-145 prostate 102% | K-562 leukemia 101% | MALME-3M melanoma 118% | MDA-MB-231 breast 95% | RXF 393 renal 108% | SF-268 CNS 96% | SF-295 CNS 114% | SF-539 CNS 103% | UACC-257 melanoma 101% | M14 melanoma 107%

O=C(O)C(CCc1ccccc1)NCc1ccccc1 (configuration not stated)
inactive: NCI-H23 lung 94.9% | NCI-H226 lung 106% | NCI-H322M lung 103% | HOP-62 NSCLC 93.3% | NCI-H460 lung 116% | NCI-H522 lung 87% | A549/ATCC NSCLC 99.7% | 786-0 renal 100% | COLO 205 colon 97.3% | DU-145 prostate 95.7% | K-562 leukemia 113% | MALME-3M melanoma 89.8% | MDA-MB-231 breast 91.4% | RXF 393 renal 128% | SF-268 CNS 98.4% | SF-295 CNS 103% | SF-539 CNS 89.8% | UACC-257 melanoma 99.4% | M14 melanoma 79.6%

S=C(Cc1ccccc1)N1CCN(c2ccccc2Cl)CC1
inactive: NCI-H23 lung 100% | NCI-H226 lung 96.9% | NCI-H322M lung 96.3% | HOP-62 NSCLC 105% | NCI-H460 lung 107% | NCI-H522 lung 88.2% | A549/ATCC NSCLC 95.1% | 786-0 renal 96.7% | COLO 205 colon 109% | DU-145 prostate 102% | K-562 leukemia 89.8% | MALME-3M melanoma 95.2% | MDA-MB-231 breast 100% | RXF 393 renal 117% | SF-268 CNS 95.2% | SF-295 CNS 90.7% | SF-539 CNS 105% | UACC-257 melanoma 110% | M14 melanoma 99.1%
